# For some assays here: Results with a measured potency or affinity are listed apart. Some of the results follow. Calls of active or inactive are those of the source.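 How the source made its calls, unless noted: active means fluorescence ratio normalized to control raised more than 50% in primary screen plus both repeat runs; inactive means the rest.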
# How the values were obtained:
# [1] = system: TRPC4 beta (transient receptor potential cation channel C4), mouse; test: TRPC4 cation channel opening, retest – cell-based, Fluo4 calcium, HEK293 TRPC4beta/mu-opioid, duplicates, 10 µM, confirmation (AID 2426); conditions: Fluo4 calcium fluorescence, at 10 µM; active compounds read high;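 further: percent rise of integrated ratio over buffer wells lacking compound which define 0%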
# [2] = system: transient receptor potential cation channel C4 beta (TRPC4), mouse; test: TRPC4 cation channel opening, second retest – cell-based, second round, Fluo4, HEK293 TRPC4beta/mu-opioid, 1 µM, confirmation (AID 2461;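 active means primary screen active and over 50% activation in each of two duplicate runs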;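 on activation: 0% = wells without test compound as baseline of integrated fluorescence ratio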); conditions: Fluo4 calcium fluorescence, at 1 µM; active compounds read high
# [3] = system: TRPC4 (transient receptor potential cation channel C4 beta), mouse; test: potentiation of DAMGO EC20 TRPC4 response – cell-based, second round, Fluo-4, HEK293 TRPC4beta/mu-opioid, 1 µM, confirmation (AID 2554;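 active means primary screen hit whose fluorescence ratio, in both repeats, exceeds the weak agonist control mean by 3 SD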); conditions: DAMGO EC20, Fluo-4 calcium flux, at 1 µM; active compounds read high
# [4] = system: TRPC4 beta (transient receptor potential cation channel C4), mouse; test: potentiation of DAMGO EC20 TRPC4 response – cell-based, Fluo-4, HEK293 TRPC4beta/mu-opioid, confirmation (AID 2555;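 active means primary screen hit whose calcium fluorescence ratio, in both repeats, exceeds the weak agonist control mean by 3 SD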); conditions: DAMGO EC20, Fluo-4 calcium flux, at 10 µM; active compounds read high
# [5] = target: Short transient receptor potential channel 4 (Mus musculus) (UniProt Q9QUQ5); test: blockers of DAMGO-evoked TRPC4 calcium flux – cell-based, Fluo4, HEK293 TRPC4beta/mu-opioid, confirmation (AID 2636;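 active means calcium signal cut by more than 3 SD below the full-agonist control yet still positive, in both repeats and the earlier primary screen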); conditions: at 10 µM; active compounds read high
# Chain of Short transient receptor potential channel 4 (Mus musculus) (Q9QUQ5 whole entry, looked up): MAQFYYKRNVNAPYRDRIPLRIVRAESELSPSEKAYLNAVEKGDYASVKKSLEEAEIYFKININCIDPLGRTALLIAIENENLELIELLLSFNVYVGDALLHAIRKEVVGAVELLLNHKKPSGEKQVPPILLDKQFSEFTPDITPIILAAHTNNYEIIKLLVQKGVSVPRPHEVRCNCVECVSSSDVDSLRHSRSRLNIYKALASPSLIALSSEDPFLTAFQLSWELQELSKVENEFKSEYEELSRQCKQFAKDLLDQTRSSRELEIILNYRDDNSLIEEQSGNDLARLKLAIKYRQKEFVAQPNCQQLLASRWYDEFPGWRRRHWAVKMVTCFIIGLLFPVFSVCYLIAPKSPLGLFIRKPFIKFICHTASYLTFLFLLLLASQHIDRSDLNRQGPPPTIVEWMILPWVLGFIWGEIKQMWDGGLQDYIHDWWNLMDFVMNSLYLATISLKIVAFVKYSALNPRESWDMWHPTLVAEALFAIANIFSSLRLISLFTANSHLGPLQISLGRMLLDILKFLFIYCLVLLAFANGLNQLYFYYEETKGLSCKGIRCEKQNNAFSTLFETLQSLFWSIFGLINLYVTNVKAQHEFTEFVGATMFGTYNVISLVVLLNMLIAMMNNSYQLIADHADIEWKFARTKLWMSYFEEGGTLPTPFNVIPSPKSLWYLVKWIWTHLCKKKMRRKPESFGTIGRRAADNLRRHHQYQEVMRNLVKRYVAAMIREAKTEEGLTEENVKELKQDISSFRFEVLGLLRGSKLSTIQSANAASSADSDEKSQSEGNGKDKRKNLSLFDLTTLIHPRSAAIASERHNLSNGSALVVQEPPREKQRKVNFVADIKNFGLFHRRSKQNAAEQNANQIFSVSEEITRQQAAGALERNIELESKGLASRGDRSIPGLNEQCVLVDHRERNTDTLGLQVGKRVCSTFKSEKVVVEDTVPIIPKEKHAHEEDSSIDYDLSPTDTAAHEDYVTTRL
# [6] = target: Short transient receptor potential channel 4 (Mus musculus) (UniProt Q9QUQ5); test: blockers of DAMGO-evoked TRPC4 calcium flux – cell-based, second round, Fluo4, HEK293 TRPC4beta/mu-opioid, 1 µM, confirmation (AID 2637;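 active means calcium signal ratio cut to more than 3 SD under the fully stimulated control mean yet still positive, in both repeats and the primary screen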); conditions: at 1 µM; active compounds read high
# [7] = target: Short transient receptor potential channel 4 (Mus musculus) (UniProt Q9QUQ5); test: potentiation of DAMGO-evoked TRPC4 calcium signal – cell-based, HEK293 TRPC4/mu-opioid, Fluo-4 calcium, EC20 DAMGO, dose response (AID 434941;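 active means earlier screen potentiator hit that boosts the TRPC4 ion channel at some dose, with a dose response; inactive means no potentiation, no dose response, or not a prior hit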;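 further: calcium entry triggered by an EC20 dose of DAMGO at the co-expressed mu-opioid receptor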)
# [8] = target: Short transient receptor potential channel 4 (Mus musculus) (UniProt Q9QUQ5); test: block of DAMGO-driven TRPC4 calcium entry – cell-based, HEK293 TRPC4/mu-opioid, Fluo-4 calcium, dose response (AID 434942;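 active means primary screen inhibitor hit that blocks the TRPC4 channel at some tested dose, yielding a dose curve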)
# [9] = target: Short transient receptor potential channel 6 (Mus musculus) (UniProt Q61143); test: TRPC6 blockade by TRPC4 inhibitor hits – cell-based, HEK293, membrane potential dye, duplicate, selectivity assay for TRPC4 inhibitor project, confirmation (AID 434948;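 active means active in primary screen and both duplicates, each dropping signal beyond three positive-control SD with fluorescence still positive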); conditions: HEK293 TRPC6, membrane potential dye fluorescence, at 10 µM; inhibition: active compounds read high, stimulated with maximal-effect acetylcholine unless noted; outcome: stimulated with maximal-effect acetylcholine unless noted
# Chain of Short transient receptor potential channel 6 (Mus musculus) (Q61143 whole entry, looked up): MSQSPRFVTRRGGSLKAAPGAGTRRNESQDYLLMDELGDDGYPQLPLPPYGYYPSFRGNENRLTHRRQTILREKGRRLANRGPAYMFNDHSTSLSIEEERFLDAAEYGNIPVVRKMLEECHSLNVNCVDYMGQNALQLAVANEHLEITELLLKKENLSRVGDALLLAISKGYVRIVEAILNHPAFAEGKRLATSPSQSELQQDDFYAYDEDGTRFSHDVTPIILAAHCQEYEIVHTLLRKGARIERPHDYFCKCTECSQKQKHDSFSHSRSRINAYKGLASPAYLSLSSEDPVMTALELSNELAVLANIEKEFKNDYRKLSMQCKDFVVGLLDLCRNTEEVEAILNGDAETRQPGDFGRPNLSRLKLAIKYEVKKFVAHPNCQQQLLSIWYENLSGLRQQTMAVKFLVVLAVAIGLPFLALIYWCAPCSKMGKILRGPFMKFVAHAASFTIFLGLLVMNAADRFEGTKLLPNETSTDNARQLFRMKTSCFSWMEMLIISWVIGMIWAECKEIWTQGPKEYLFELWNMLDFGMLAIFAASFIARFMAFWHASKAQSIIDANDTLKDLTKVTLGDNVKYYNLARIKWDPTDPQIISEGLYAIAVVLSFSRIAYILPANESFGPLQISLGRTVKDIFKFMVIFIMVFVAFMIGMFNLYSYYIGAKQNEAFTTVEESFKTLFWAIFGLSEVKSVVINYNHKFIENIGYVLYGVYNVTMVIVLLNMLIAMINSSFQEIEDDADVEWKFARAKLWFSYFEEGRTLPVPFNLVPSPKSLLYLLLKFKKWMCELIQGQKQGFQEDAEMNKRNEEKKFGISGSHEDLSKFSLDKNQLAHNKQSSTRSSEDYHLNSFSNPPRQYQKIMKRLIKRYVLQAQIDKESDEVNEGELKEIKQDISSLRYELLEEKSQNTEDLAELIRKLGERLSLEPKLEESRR
# [10] = target: Short transient receptor potential channel 6 (Mus musculus) (UniProt Q61143); test: TRPC6 opening by TRPC4 activator hits – cell-based, HEK293, membrane potential dye, duplicate, selectivity assay for TRPC4 activator project, confirmation (AID 434950;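 active means membrane potential signal rise above negative control mean plus 3 SD in both duplicates, also active in the earlier TRPC4 screen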;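 on activation: 0% = buffer only wells and 100% = acetylcholine maximal-effect wells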); conditions: HEK293 TRPC6, membrane potential fluorescence, at 10 µM; activation: active compounds read high; outcome: activation
# [11] = target: Short transient receptor potential channel 6 (Mus musculus) (UniProt Q61143); test: positive modulators of mouse TRPC6 channel – HEK293 cells, membrane potential dye, duplicate, selectivity assay for TRPC4 potentiator project, confirmation (AID 434952;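 active means compound raising the membrane signal above positive-control mean plus 3 SD in both repeats, and a primary screen hit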); conditions: HEK293 TRPC6, membrane potential dye fluorescence, at 10 µM; maximal acetylcholine added after compound unless noted
# [12] = target: Short transient receptor potential channel 4 (Mus musculus) (UniProt Q9QUQ5); test: calcium flux activators in TRPC4/5HT1a cells, counter-screen for TRPC4 activator project, cell-based, second counter screen, HEK293 TRPC4/5HT1a, Fluo-4 (AID 434977;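 active means calcium signal rise above buffer-control mean plus 5 SD in both duplicates, and also a hit in the primary screen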;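 on activation: plate controls were assay buffer for no effect and maximal serotonin response for full effect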); conditions: Fluo-4 calcium flux, at 10 µM; active compounds read high
# [13] = serotonin-gated TRPC4 signal block – cell-based, second counter screen, HEK293 TRPC4/5HT1a, Fluo-4, counter-screen for TRPC4 inhibitor project, confirmation (AID 434978;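 active means primary screen active whose calcium signal fell more than 3 SD beyond the full-serotonin control mean in both duplicate plates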;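 further: serotonin given first at submaximal then at maximal dose after compound preincubation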); conditions: Fluo-4 calcium flux, at 10 µM; inhibition: active compounds read high, serotonin added to trigger calcium flux unless noted; outcome: serotonin added to trigger calcium flux unless noted
# [14] = system: TRPC4 (mouse), co-expressed with 5HT1a in HEK293; test: enhancement of serotonin-evoked TRPC4 response – cell-based, second counter screen, HEK293 TRPC4/5HT1a, Fluo-4, counter-screen for TRPC4 potentiator project, confirmation (AID 434979;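 active means signal rise over 3 SD above mean of control wells given weak agonist, in both repeats and first screen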); conditions: Fluo-4 calcium flux, at 10 µM; outcome: serotonin added at its EC20 dose unless noted; potentiation: active compounds read high, serotonin added at its EC20 dose unless noted
# [15] = nonspecific calcium rise without TRPC4 – cell-based, HEK293 mu-opioid receptor line, counter-screen for TRPC4 activator project, confirmation (AID 449723;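 active means hit in primary screen, with calcium signal over 5 SD above buffer well mean in both duplicates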;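 further: counter screen cells carry the mu-opioid receptor alone and lack TRPC4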); conditions: HEK293 mu-opioid cells, Fluo-4 calcium fluorescence, at 10 µM; active compounds read high
# [16] = nonspecific potentiation of DAMGO calcium response – cell-based, HEK293 mu-opioid receptor line, counter-screen for TRPC4 allosteric potentiator project, confirmation (AID 449724;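 active means calcium signal rise more than 3 SD above the low-dose agonist control mean, in both duplicate plates and the primary screen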); conditions: HEK293 mu-opioid receptor cells, Fluo-4 calcium flux, at 10 µM; compound added before EC20 DAMGO stimulus unless noted
# [17] = nonspecific flux increase, KCNQ1-free cells – parental CHO cells, counter-screen for KCNQ1 potentiator project (AID 493006;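 active means duplicate-averaged activation above buffer control mean plus 5 SD of those controls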;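 on activation: fluorescence ratio of max minus min over baseline after K+ and Tl+ depolarization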); conditions: parental CHO-K1 cells, FluxOR thallium flux, at 10 µM; active compounds read high
# [18] = target: Potassium voltage-gated channel subfamily KQT member 1 (Homo sapiens) (UniProt P51787); test: enhancement of KCNQ1 channel thallium flux – FluxOR thallium flux, CHO cells, duplicates, confirmation (AID 493007;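 active means potentiation averaged over duplicate wells exceeding buffer-only control mean by more than 3 SD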;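 on outcome: cells depolarized by a potassium plus thallium sulfate stimulus after compound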;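 on potentiation: 0% = buffer-only wells and 100% = R-L3 activator control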); conditions: KCNQ1 cell line, FluxOR thallium flux fluorescence, at 10 µM; active compounds read high, % of reference activator effect, buffer zero
# Chain of Potassium voltage-gated channel subfamily KQT member 1 (Homo sapiens) (P51787 whole entry, looked up): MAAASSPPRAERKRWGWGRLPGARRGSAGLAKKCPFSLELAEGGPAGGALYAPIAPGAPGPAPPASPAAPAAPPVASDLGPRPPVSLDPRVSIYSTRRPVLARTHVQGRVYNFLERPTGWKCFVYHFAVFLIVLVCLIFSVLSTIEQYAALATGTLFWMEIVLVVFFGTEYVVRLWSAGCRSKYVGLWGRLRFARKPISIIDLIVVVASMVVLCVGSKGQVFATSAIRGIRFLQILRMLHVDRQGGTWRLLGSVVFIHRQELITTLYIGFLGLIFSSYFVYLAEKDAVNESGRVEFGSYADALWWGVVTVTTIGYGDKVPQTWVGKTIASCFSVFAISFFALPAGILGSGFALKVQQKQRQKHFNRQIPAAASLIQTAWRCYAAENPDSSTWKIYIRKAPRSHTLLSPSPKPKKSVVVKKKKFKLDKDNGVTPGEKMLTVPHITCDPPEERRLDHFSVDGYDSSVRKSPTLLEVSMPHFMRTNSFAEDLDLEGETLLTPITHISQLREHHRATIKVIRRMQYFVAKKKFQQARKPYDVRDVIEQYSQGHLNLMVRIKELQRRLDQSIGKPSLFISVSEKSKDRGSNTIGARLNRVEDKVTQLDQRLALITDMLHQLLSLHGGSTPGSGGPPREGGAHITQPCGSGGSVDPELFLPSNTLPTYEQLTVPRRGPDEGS
# [19] = target: Potassium voltage-gated channel subfamily KQT member 2 (Rattus norvegicus) (UniProt O88943); test: KCNQ2 thallium flux enhancement – KCNQ2-CHO-K1 cells, selectivity assay for KCNQ1 potentiator project (AID 493009;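 active means mean duplicate potentiation above the buffer control mean plus 5 SD of buffer wells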;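 further: assay conditions were tuned for KCNQ1 rather than KCNQ2 modulators; signal is max minus min fluorescence divided by baseline after thallium stimulus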); conditions: FluxOR thallium flux fluorescence, at 10 µM; active compounds read high, scaled: buffer 0, activator control 100
# Chain of Potassium voltage-gated channel subfamily KQT member 2 (Rattus norvegicus) (O88943 whole entry, looked up): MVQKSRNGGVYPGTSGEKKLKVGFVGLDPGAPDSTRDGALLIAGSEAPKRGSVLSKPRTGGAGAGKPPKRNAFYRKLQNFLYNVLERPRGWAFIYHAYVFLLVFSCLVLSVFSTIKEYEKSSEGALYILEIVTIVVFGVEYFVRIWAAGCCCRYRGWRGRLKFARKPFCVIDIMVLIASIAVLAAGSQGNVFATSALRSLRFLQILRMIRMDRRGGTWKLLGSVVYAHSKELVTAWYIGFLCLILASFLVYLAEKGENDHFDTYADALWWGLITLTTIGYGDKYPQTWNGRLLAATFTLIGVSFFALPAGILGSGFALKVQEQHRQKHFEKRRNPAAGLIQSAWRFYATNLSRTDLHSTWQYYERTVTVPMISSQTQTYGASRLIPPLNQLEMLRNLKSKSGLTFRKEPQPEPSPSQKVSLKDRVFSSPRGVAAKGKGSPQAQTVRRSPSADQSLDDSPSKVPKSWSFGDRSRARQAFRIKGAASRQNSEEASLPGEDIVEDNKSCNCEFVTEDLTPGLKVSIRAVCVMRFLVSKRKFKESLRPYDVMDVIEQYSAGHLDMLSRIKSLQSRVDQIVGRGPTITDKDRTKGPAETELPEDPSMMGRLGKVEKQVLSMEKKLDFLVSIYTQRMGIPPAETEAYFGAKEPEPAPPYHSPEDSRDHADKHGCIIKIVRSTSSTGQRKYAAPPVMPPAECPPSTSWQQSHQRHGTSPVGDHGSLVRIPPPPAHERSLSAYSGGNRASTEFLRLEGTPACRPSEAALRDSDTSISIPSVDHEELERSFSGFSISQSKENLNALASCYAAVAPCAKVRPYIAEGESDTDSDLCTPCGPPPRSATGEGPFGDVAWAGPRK
# [20] = target: Potassium voltage-gated channel subfamily KQT member 1 (Homo sapiens) (UniProt P51787); test: KCNQ1 activators by electrophysiology – IonWorks patch clamp, KCNQ1-CHO cells, orthogonal assay for KCNQ1 potentiator project, confirmation (AID 493184;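 active means current rise at least 3 SD above the untreated control mean in each of two repeat wells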); conditions: automated patch clamp current, at 10 µM
# [21] = nonspecific voltage dye response without TRPC6 – cell-based, parental HEK293, counter-screen for TRPC6 modulator project, confirmation (AID 488924;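 active means membrane potential signal moves up or down beyond 5 SD from buffer-only wells, on both duplicate plates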); conditions: parental HEK293, membrane potential dye fluorescence; at 10 µM
# [22] = membrane potential response modulators in host HEK293 cells – cell-based, second counter-screen, parental HEK293, membrane potential dye, counter-screen for TRPC6 modulator project, confirmation (AID 488926;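 active means membrane potential signal drops by more than 5 SD from the mean control signal, in both duplicate plates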); conditions: parental HEK293, membrane potential dye fluorescence, at 10 µM, after compound, maximal acetylcholine stimulation; active compounds read high
# [23] = system: Transient receptor potential cation channel subfamily C member 4 (mouse); test: off-target membrane potential effects via mouse TRPC4 – cell-based, HEK293 TRPC4/mu-opioid, membrane potential dye, selectivity assay for TRPC6 modulator project, confirmation (AID 488927;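 active means membrane potential signal moved up or down beyond 5 SD of buffer control wells, in both duplicate plates, actives on both sides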;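 further: plate controls were assay buffer wells for no effect and DAMGO maximal-effect wells for full effect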); conditions: membrane potential fluorescence, at 10 µM
# [24] = system: TRPC4 (transient receptor potential cation channel C4), mouse; test: DAMGO-evoked mouse TRPC4 response blockade – cell-based, second screen, HEK293 TRPC4/mu-opioid, membrane potential dye, selectivity assay for TRPC6 modulator project, confirmation (AID 488928;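 active means drop in membrane potential signal beyond 5 SD of the control wells in both duplicate plates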;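 further: TRPC4 counter screen for TRPC6 hits run under conditions tuned for TRPC6 not TRPC4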); conditions: membrane potential dye fluorescence, at 10 µM, stimulated with maximal-effect DAMGO; active compounds read high
# [25] = target: Short transient receptor potential channel 6 (Mus musculus) (UniProt Q61143); test: blockers of TRPC6 cation channel activity – HEK293 cells, membrane potential dye, duplicate, confirmation (AID 488960;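 active means fluorescence ratio falls more than 5 SD below the full-stimulation control mean, in both duplicate runs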;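 on inhibition: integrated fluorescence ratio of peak minus minimum over baseline after agonist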); conditions: ACh-evoked depolarization, at 10 µM; active compounds read high
# [26] = target: Short transient receptor potential channel 6 (Mus musculus) (UniProt Q61143); test: mouse TRPC6 channel activators, confirmation, HEK293 cells, membrane potential dye, duplicate (AID 488961;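 active means ratio signal rise beyond 5 SD above unstimulated control wells' mean, seen in both duplicate runs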); conditions: HEK293-TRPC6 membrane potential dye fluorescence, FDSS; at 10 µM
# [27] = target: Short transient receptor potential channel 4 (Mus musculus) (UniProt Q9QUQ5); test: DAMGO-gated TRPC4 membrane potential modulation – cell-based, second specificity screen, HEK293 TRPC4/mu-opioid, selectivity assay for TRPC6 inhibitor project, confirmation (AID 2776;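 active means compounds whose fluorescence signal differed from control wells by over 3 SD, either direction, in both duplicate plates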); conditions: HEK293 TRPC4/MOR, membrane potential dye fluorescence; at 10 µM; active compounds read high; channel activated by saturating DAMGO dose
# [28] = system: transient receptor potential cation channel C4 (TRPC4), mouse; test: membrane potential change in TRPC4 cells – cell-based, HEK293 TRPC4/mu-opioid, membrane potential dye, selectivity assay for TRPC6 inhibitor project, confirmation (AID 2777;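 active means rise or fall in signal beyond 3 SD of buffer-only wells in both replicate plates, either sign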;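 further: integrated kinetic ratio of fluorescence range over baseline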); conditions: membrane potential fluorescence, at 10 µM
# [29] = parental HEK293 depolarization signal interference – cell-based, second counter screen, counter-screen for TRPC6 inhibitor project, confirmation (AID 2779;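 active means membrane potential signal moving either way by over 3 SD of the maximum-effect control, in both duplicate plates, meaning non-specific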); conditions: parental HEK293 membrane potential dye fluorescence; at 10 µM; maximal acetylcholine challenge after compound addition
# [30] = nonspecific voltage dye signal in HEK293 – cell-based, parental HEK293, counter-screen for TRPC6 inhibitor project, confirmation (AID 2780;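 active means membrane potential signal shifting up or down by more than 3 SD of buffer-only wells, on both duplicate plates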); conditions: parental HEK293 membrane potential dye fluorescence; at 10 µM
structure (smiles),measurement,setting,value
O=[N+]([O-])c1ccc(N2CCNCC2)cc1NC1CC1,activation,[1],64% (active)
same,activation,[2],67% (active)
same,outcome,[3],inactive
same,outcome,[4],inactive
same,outcome,[5],inactive
same,outcome,[6],inactive
same,outcome,[7],inactive
same,outcome,[8],inactive
same,outcome,[9],inactive
same,outcome,[10],inactive
same,outcome,[11],inactive
same,activation,[12],26.6% (active)
same,outcome,[13],inactive
same,outcome,[14],inactive
same,outcome,[15],inactive
same,outcome,[16],inactive
Cc1ccc(C[n+]2c(-c3ccc(C)cc3)cc(-c3ccc(C)cc3)cc2-c2ccc(C)cc2)cc1,activation,[1],152% (active)
same,outcome,[2],inactive
same,outcome,[3],inactive
same,outcome,[4],inactive
same,outcome,[5],inactive
same,outcome,[6],inactive
same,outcome,[7],inactive
same,outcome,[8],inactive
same,outcome,[9],inactive
same,outcome,[10],inactive
same,outcome,[11],inactive
same,activation,[12],48.5% (active)
same,outcome,[13],inactive
same,outcome,[14],inactive
same,activation,[15],19.8% (active)
same,outcome,[16],inactive
same,activation,[17],142% (active)
same,potentiation,[18],124% (active)
same,potentiation,[19],185% (active)
same,outcome,[20],inactive
COc1cc2c3cc1Oc1cc(ccc1O)C[C@@H]1c4c(cc(OC)c(O)c4Oc4ccc(cc4)C[C@H]3N(C)CC2)CCN1C,activation,[1],69% (active)
same,outcome,[2],inactive
same,outcome,[3],inactive
same,outcome,[4],inactive
same,outcome,[5],inactive
same,outcome,[6],inactive
same,outcome,[7],inactive
same,outcome,[8],inactive
same,outcome,[9],inactive
same,activation,[10],26% (active)
same,outcome,[11],inactive
same,outcome,[12],inactive
same,outcome,[13],inactive
same,outcome,[14],inactive
same,outcome,[15],inactive
same,outcome,[16],inactive
COc1ccc2c(c1O)[C@]13CCN(C)[C@H](C2)[C@@H]1CCC(=O)C3,activation,[1],82% (active)
same,activation,[2],99% (active)
same,outcome,[3],inactive
same,outcome,[4],inactive
same,outcome,[5],inactive
same,outcome,[6],inactive
same,outcome,[7],inactive
same,outcome,[8],inactive
same,outcome,[9],inactive [setting not given]
same,activation,[10],29.5% (active)
same,outcome,[11],inactive [setting not given]
same,outcome,[12],inactive
same,outcome,[13],inactive [setting not given]
same,outcome,[14],inactive [setting not given]
same,outcome,[15],inactive
same,outcome,[16],inactive [setting not given]
CC1(C)Cc2c(C#N)c(N3CCNCC3)nc(-c3ccco3)c2CS1,outcome,[21],inactive
same,outcome,[22],inactive
same,"percent change from control (negative = decrease, positive = increase)",[23],-14.5% (active)
same,inhibition,[24],76.5% (active)
same,inhibition,[25],62.5% (active)
same,outcome,[26],inactive
CNc1ccc2oc(C[C@H]3O[C@@]4(CC[C@H]3C)O[C@H]([C@H](C)C(=O)c3ccc[nH]3)[C@H](C)C[C@H]4C)nc2c1C(=O)O,activation,[17],144% (active)
same,potentiation,[18],89% (active)
same,potentiation,[19],210% (active)
same,outcome,[20],inactive
COC(=O)C1=CCCN(C)C1,activation,[1],96% (active)
same,outcome,[2],inactive
same,outcome,[3],inactive
same,outcome,[4],inactive
same,outcome,[5],inactive
same,outcome,[6],inactive
same,outcome,[7],inactive
same,outcome,[8],inactive
same,outcome,[9],inactive
same,activation,[10],70% (active)
same,outcome,[11],inactive
same,activation,[12],43.8% (active)
same,outcome,[13],inactive
same,outcome,[14],inactive
same,activation,[15],19.7% (active)
same,outcome,[16],inactive
Clc1ccc2sc(C3CCNCC3)nc2c1,activation,[1],210% (active)
same,activation,[2],166% (active)
same,outcome,[3],inactive
same,outcome,[4],inactive
same,outcome,[5],inactive
same,outcome,[6],inactive
same,outcome,[7],inactive
same,outcome,[8],inactive
same,outcome,[9],inactive
same,outcome,[10],inactive
same,outcome,[11],inactive
same,activation,[12],82.6% (active)
same,outcome,[13],inactive
same,outcome,[14],inactive
same,outcome,[15],inactive
same,outcome,[16],inactive
CCOc1cc(C=C2C(=O)NC(=O)NC2=O)ccc1OS(=O)(=O)c1ccccc1,outcome,[17],inactive
same,outcome,[18],inactive
same,outcome,[19],inactive
same,outcome,[20],inactive
COc1cc(-n2c(=S)[nH]c3ccccc3c2=O)c(Cl)cc1Cl,outcome,[17],inactive
same,outcome,[18],inactive
same,outcome,[19],inactive
same,outcome,[20],inactive
CN(C)C=C1C(=O)N(C2CCCCC2)C(=O)N(C2CCCCC2)C1=O,activation,[1],83% (active)
same,outcome,[2],inactive
same,outcome,[3],inactive
same,outcome,[4],inactive
same,outcome,[5],inactive
same,outcome,[6],inactive
same,outcome,[7],inactive
same,outcome,[8],inactive
same,outcome,[9],inactive [setting not given]
same,outcome,[10],inactive
same,outcome,[11],inactive [setting not given]
same,activation,[12],124% (active)
same,outcome,[13],inactive [setting not given]
same,outcome,[14],inactive [setting not given]
same,activation,[15],39.4% (active)
same,outcome,[16],inactive [setting not given]
COc1cccc(-c2nc3ccc(N4CCN(C)CC4)cc3[nH]2)c1,inhibition,[27],74% (active)
same,outcome,[28],inactive
same,outcome,[29],inactive
same,outcome,[30],inactive
same,outcome,[25],inactive
same,outcome,[26],inactive

# Reference: PubChem BioAssay
